IDE exosite FP: exo-site inhibitors of human IDE, primary screen, biochemical, fluorescence anisotropy, probe displacement | Insulin-degrading enzyme (Homo sapiens), P14735 | purified IDE, FL-6b probe fluorescence polarization; active compounds read low | z-score at 20 µM | AID 1259349, 2017 | hit rate 6.3% among 17,000;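 active means z-score of -3 or lower, meaning strong loss of probe binding signal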;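 further: His-tagged human IDE residues 42-1019 made in E. coli with 30 nM FL-6b probe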
Target sequence (P14735 42-1019 limits assumed): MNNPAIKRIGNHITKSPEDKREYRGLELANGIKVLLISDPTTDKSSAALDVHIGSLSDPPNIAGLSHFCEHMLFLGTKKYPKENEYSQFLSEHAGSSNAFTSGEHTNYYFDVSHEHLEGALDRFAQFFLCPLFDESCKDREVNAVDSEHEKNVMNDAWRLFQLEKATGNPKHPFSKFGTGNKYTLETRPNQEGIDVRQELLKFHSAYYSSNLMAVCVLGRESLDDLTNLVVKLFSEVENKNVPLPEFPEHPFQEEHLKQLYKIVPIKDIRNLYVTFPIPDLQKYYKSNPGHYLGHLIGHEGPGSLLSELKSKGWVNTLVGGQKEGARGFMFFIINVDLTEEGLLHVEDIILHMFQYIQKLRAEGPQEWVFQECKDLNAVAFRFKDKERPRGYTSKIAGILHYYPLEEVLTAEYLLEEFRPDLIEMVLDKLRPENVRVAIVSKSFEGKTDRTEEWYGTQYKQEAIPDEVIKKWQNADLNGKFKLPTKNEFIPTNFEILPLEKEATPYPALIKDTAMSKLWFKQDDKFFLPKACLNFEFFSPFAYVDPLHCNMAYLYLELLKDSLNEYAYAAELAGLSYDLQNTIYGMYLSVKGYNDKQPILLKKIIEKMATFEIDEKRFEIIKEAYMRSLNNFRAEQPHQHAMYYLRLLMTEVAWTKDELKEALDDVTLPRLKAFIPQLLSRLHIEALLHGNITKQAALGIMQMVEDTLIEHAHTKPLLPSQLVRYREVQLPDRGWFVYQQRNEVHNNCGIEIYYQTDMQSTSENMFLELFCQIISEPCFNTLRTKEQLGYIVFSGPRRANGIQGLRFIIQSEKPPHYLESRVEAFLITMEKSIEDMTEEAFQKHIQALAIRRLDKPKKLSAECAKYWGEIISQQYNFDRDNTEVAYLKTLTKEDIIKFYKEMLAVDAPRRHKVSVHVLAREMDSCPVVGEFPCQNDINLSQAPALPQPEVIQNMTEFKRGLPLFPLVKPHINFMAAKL
Numbers without * were called inactive; ! = not confirmed by another sample. The entries come from a sample that favours hits as a whole.

SMILES	IDE exosite FP
O=C1CNC[C@H]2[C@H](c3ccc(C#CC4CCCC4)cc3)[C@@H](CO)N12	5.2
CCOC(=O)c1cc2c(c(-c3cccc(C#CCN(C)C)c3)n1)[C@@H](CCO)N(S(=O)C(C)(C)C)C2 (stereo partly drawn)	-0.16
CN1C(=O)c2cc(NC(=O)Nc3ccccc3Cl)ccc2OC[C@@H]2O[C@H](CC(=O)NCCCN3CCOCC3)CC[C@H]21	-1.5
COCC(=O)N(C[C@H]1N[C@H](CO)[C@H]1c1ccc(-c2cccnc2)cc1)C(C)C	1.6
CCS(=O)(=O)N1CCCCN2[C@H](C1)[C@H](c1ccc(C#Cc3ccccn3)cc1)[C@@H]2CO	-0.6
Cn1cnc(S(=O)(=O)N2CCCCN3[C@@H](CO)[C@H](c4ccc(-c5ccccc5)cc4)[C@@H]3C2)c1	-0.13
Cc1cccc(-c2ccc([C@@H]3[C@@H](CO)N4CCCCN(S(=O)(=O)c5cn(C)cn5)C[C@@H]34)cc2)c1	-18*
CC(=O)NC[C@H]1[C@@H](c2ccc(-c3cccnc3)cc2)[C@@H](CO)N1C(=O)CC1CC1	0.21
O=C(C1CC1)N1CC(=O)N2[C@H](CO)[C@@H](c3ccc(-c4ccccc4F)cc3)[C@H]2C1	1.8
COc1ccccc1-c1ccc([C@H]2[C@@H](CO)N(C(=O)C3CC3)[C@H]2C#N)cc1	-1.7
C/C=C/c1ccc([C@H]2[C@H]3CN(CCC(F)(F)F)CCCCN3[C@H]2CO)cc1	1.2
COc1cccc(-c2ccc(C3[C@@H]4CN(C(=O)c5cnccn5)C[C@H]3N4)cc2)c1 (stereo partly drawn)	-8.7*!
CCCC#Cc1ccc([C@@H]2[C@H](CO)N3C(=O)CN(C(=O)NCCC)C[C@@H]23)cc1	1.5
O=C(CN1CCOCC1)N[C@@H]1CC[C@H](CCn2cc(C3CC3)nn2)O[C@@H]1CO	0.45
N#C[C@@H]1[C@@H](c2ccccc2)[C@@H](CO)N1C(=O)c1cccnc1	6.3
COc1ccc(-c2ccc([C@@H]3[C@@H](CO)N4C(=O)CN(C(=O)c5cccnc5)C[C@@H]34)cc2)cc1	0.76
COCC(=O)N1CCC2(CC1)CN(Cc1ccccc1Cl)[C@H](CO)c1[nH]c3cc(OC)ccc3c12	-1.8
O=C(CN1CCOCC1)N1CCCCN2[C@@H](CO)[C@@H](c3ccc(-c4ccccc4F)cc3)[C@@H]2C1	-5.1*
CS(=O)(=O)N1CC(=O)N2[C@H](CO)[C@@H](c3ccc(C#Cc4cccc(F)c4)cc3)[C@@H]2C1	1.5
CN(C)CC(=O)N[C@@H]1CC[C@@H](CCNC(=O)C2CCC2)O[C@H]1CO	0.68
CCCNC(=O)C[C@@H]1CC[C@@H]2[C@H](COC[C@H](O)CN2C(=O)Nc2ccc(Cl)c(Cl)c2)O1	0.54
O=C(c1ccncc1)N1CC(=O)N2[C@H](CO)[C@H](c3ccc(-c4ccccc4F)cc3)[C@H]2C1	-4.8*
C/C=C/c1ccc([C@@H]2[C@@H](CNC(=O)CC)N(C(=O)CC)[C@H]2CO)cc1	0.69
CC(C)C#Cc1ccc([C@H]2[C@@H](CO)N3C(=O)CN(S(=O)(=O)c4ccccc4)C[C@H]23)cc1	0.72
O=C(Nc1ccccc1)N1CCCCN2[C@@H](CO)[C@H](c3ccc(C#CC4CC4)cc3)[C@@H]2C1	4.7
SMILES	IDE exosite FP
CNC(=O)C[C@@H]1CC[C@@H]2[C@@H](COc3ccc(NS(=O)(=O)c4ccc(F)cc4)cc3C(=O)N2C)O1	-1
Cc1ccccc1-c1ccc([C@@H]2[C@@H](CO)N3C(=O)CN(C(=O)Cc4ccccn4)C[C@@H]23)cc1	-20*
O=C(Nc1ccccc1F)N1CCCCN2[C@H](CO)[C@@H](c3ccc(C#Cc4cccnc4)cc3)[C@@H]2C1	-1.8
O=C(CN1CCOCC1)N1CC(=O)N2[C@@H](CO)[C@H](c3ccc(/C=C/c4ccccc4)cc3)[C@@H]2C1	-8.2*
COc1ccccc1-c1ccccc1[C@@H]1[C@@H](CO)N(C(=O)CN(C)C)[C@H]1C#N	0.12
COCC#Cc1ccc([C@@H]2[C@@H](CO)N3CCCCN(Cc4ccncc4)C[C@H]23)cc1	2.6
O=C(CN1CCOCC1)N1CCCCN2[C@@H](CO)[C@H](c3ccc(Br)cc3)[C@@H]2C1	-0.96
C[C@@H]1CN([C@@H](C)CO)C(=O)CCCn2cc(nn2)CO[C@@H]1CN(C)C(=O)Nc1cccc(C(F)(F)F)c1	-0.66
COCC(=O)N1CCCCN2[C@@H](CO)[C@H](c3ccc(-c4ccc(F)cc4)cc3)[C@@H]2C1	2.1
CCC(=O)N1C[C@@H](O)COC[C@@H]2O[C@@H](CC(=O)NC)CC[C@H]21	2.5
CO[C@@H]1CN(C)C(=O)c2ccc(NC(=O)c3cccc(F)c3)cc2OC[C@H](C)NC[C@H]1C	1.3
CO[C@@H]1CC[C@H]2CCOc3ccc(C#N)cc3C(=O)N(C)[C@@H](C)C(=O)N(C)C[C@@H]1O2	2.3
O=C(Nc1cc(F)ccc1F)N1CC(=O)N2[C@@H](CO)[C@@H](c3ccc(-c4cccnc4)cc3)[C@@H]2C1	1.9
O=C(Nc1ccccc1F)N1CC(=O)N2[C@H](CO)[C@@H](c3ccc(-c4ccc(F)cc4)cc3)[C@@H]2C1	1.1
O=C(c1cccc(F)c1)N1CC(=O)N2[C@H](CO)[C@H](c3ccc(-c4ccccc4F)cc3)[C@H]2C1	-4.8*
O=C(C1CCCC1)N1CC(=O)N2[C@H](C1)[C@H](c1ccc(-c3ccccc3F)cc1)[C@@H]2CO	-2.9
COc1ccccc1NC(=O)N1CC(=O)N2[C@H](CO)[C@@H](c3ccc(-c4cccc(C)c4)cc3)[C@@H]2C1	-9.4*
CN1CCCCN2[C@@H](CO)[C@H](c3ccc(C#Cc4ccccc4F)cc3)[C@@H]2C1	-4.4*
CC[C@@H]1C/C=C\CCNC(=O)CCC(=O)N1	-1.1
CN(C)C(=O)c1ccc(-c2ccc(C3[C@@H]4CN(C(=O)C5CC5)C[C@H]3N4)cc2)cc1 (stereo partly drawn)	1.4
O=C(C1CCOCC1)N1CC(=O)N2[C@H](CO)[C@H](c3ccc(-c4ccccc4F)cc3)[C@H]2C1	-7.6*
CO[C@@H]1CN(C)C(=O)c2cc(NC(=O)NC(C)C)ccc2OC[C@@H](C)N(Cc2ccccc2)C[C@H]1C	-0.52
COc1ccc2c3c([nH]c2c1)[C@@H](CO)N(Cc1cccc(F)c1)CC31CCN(C(C)=O)CC1	-4.2*
Cc1noc(C)c1NC(=O)Nc1ccc2c(c1)C(=O)N(C)[C@H]1CC[C@@H](CC(=O)N[C@H]3CCN(Cc4ccccc4)C3)O[C@H]1CO2	0.18
C[C@H](NC(=O)C[C@@H]1CC[C@@H]2[C@H](COC[C@H](O)CN2C(=O)Nc2cccc(Cl)c2)O1)c1ccccc1	1
COc1ccccc1-c1ccccc1[C@H]1[C@@H](C#N)N(C(=O)CN(C)C)[C@@H]1CO	0.32
OC[C@@H]1[C@@H](c2ccc(C#Cc3ccccc3F)cc2)[C@@H]2CN(CC3CCOCC3)CCCCN12	-0.38

Source: PubChem BioAssay
